From PMC4336329 (PLoS ONE, 2015)
Among all 310,000 compounds or so, about 2,200 (0.71%) showed an effect of 50% or more. The effect is printed as a negative number. The full list was thinned out, with strong results kept by preference.

Target: human ether-à-go-go-related gene (hERG) potassium channel (human, UniProt Q12809)
Experiment: primary screen, population patch clamp on CHO cells stably expressing hERG; higher = less effect of the substance

Chain of human ether-à-go-go-related gene (hERG) potassium channel (Q12809 whole entry, looked up): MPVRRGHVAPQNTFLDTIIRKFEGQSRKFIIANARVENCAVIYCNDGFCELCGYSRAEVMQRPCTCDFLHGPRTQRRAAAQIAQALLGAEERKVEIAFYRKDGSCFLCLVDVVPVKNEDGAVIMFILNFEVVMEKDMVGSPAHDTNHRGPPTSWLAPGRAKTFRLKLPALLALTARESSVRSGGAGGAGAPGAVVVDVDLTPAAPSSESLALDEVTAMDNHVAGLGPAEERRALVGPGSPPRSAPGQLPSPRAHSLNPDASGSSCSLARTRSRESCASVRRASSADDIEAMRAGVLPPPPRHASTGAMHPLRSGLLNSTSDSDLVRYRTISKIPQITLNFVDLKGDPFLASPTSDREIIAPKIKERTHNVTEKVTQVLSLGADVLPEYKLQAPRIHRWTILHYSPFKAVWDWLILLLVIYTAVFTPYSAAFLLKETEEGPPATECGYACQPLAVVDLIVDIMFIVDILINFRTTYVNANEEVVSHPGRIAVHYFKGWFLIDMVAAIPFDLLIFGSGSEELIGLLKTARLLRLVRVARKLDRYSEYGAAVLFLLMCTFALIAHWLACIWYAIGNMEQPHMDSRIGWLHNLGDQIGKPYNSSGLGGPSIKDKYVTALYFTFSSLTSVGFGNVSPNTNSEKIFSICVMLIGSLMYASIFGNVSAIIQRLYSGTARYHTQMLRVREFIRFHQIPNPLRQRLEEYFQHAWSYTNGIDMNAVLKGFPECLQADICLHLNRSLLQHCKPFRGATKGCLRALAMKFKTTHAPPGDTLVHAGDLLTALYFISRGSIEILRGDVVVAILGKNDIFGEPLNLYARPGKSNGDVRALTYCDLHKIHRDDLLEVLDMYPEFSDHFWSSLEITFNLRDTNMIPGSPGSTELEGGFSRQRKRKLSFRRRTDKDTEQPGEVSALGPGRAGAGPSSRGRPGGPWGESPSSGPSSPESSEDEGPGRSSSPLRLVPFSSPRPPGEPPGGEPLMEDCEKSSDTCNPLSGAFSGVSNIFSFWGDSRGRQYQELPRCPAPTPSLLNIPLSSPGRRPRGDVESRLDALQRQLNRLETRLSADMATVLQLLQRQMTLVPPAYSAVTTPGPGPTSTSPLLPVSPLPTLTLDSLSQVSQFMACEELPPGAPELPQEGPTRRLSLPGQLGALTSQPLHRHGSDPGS

Compound | hERG current change (%, negative = inhibition) at 1uM
CCN(Cc1nc2ccccc2c(=O)[nH]1)Cc1cc(=O)oc2cc(C)c(C)cc12 | -25.2%
COC(=O)c1ccc(CN2CCCC(C(=O)c3cc(F)ccc3OC)C2)cc1 (centres unmarked) | -8.3%
CN(C)S(=O)(=O)N1CCC(Oc2cccc(C(=O)NC3CCCCC3)c2)CC1 | 2.87%
CCOC(=O)N1CCN(c2cc(=O)n(-c3ccc(C)cc3)c(=O)[nH]2)CC1 | -8.88%
NC(=O)CC(NC(=O)Cc1cccc2ccccc12)c1ccc(NCCCN2CCCC2=O)c([N+](=O)[O-])c1 (centres unmarked) | 8.49%
CN(C)CCCN1C(=O)CSC1c1ccc([N+](=O)[O-])cc1.Cl (centres unmarked) | -11.4%
CCOC(=O)Cn1c2c(c(=N)c3ccccc31)CCC2.Cl | 12.7%
Clc1ccccc1C1=Nn2c(nnc2-c2ccco2)SC1 | 4.48%
Cc1[nH]n(-c2ccc([N+](=O)[O-])cc2)c(=O)c1C=NCCN1CCN(C(=O)c2ccc(Br)cc2)CC1 | -77.4%
CCOC(=O)C1(CCOc2ccccc2)CCN(Cc2cc(OC)ccc2OC)CC1 | -60.1%
COc1ccc(C(=O)C2CCCN(Cc3cccn3-c3nccs3)C2)cc1OC (centres unmarked) | -90.2%
CCCCc1cc(=O)oc2cc(C)cc(OCC(=O)NCc3ccncc3)c12 | -73.8%
O=C(CN1CCN(Cc2ccc(Cl)cc2)C1=O)NCCCN1CCN(c2ccc(F)cc2)CC1 | -36.8%
CCOC(=O)c1cnc2c(C)cccc2c1NCc1ccco1 | -45.3%
CCCn1c(=NC(=O)c2ccco2)c(C(=O)OCC)cc2c(=O)n3ccccc3nc21 | -6.68%
Cc1ccnc(SCc2cc(=O)c(OC(=O)c3ccccc3)co2)n1 | 15%
CN1C2C=C(N(CCc3c[nH]c4ccccc34)C(=O)c3ccc(Cl)cc3)CC1CC2.Cl (centres unmarked) | -41.4%
NC(=O)NCc1ccc(F)cc1 | 4.8%
O=C(CCN1CCN(c2ccc(F)cc2)CC1)Nc1ccccc1F | -9.21%
CCOC(=O)C1(CC2CC2)CCN(Cc2cn(C)c3ccccc23)CC1 | 12.2%
C=CCn1c(SCC(=O)N2CCN(C(=O)c3ccco3)CC2)nc2sc(CC)cc2c1=O | -85.6%
COc1cc2cc(CN(CCN3CCCC3)C(=O)Nc3ccc(F)cc3)c(=O)[nH]c2cc1OC | 3.06%
O=C(Nc1c(C(=O)N2CCC(N3CCCCC3)CC2)oc2ccccc12)c1c(F)cccc1F | -5.22%
CCCC1CC(C)(c2csc(Nc3ccc(OCC)cc3)n2)OC1=O (centres unmarked) | -0.99%
CCOC(=O)C1(CCCc2ccccc2)CCN(C2CCCC2)CC1 | -66.1%
CCOC(=O)C1(CCOc2ccccc2)CCN(Cc2ccc(OCC)c(CO)c2)CC1 | -82.4%
